Assay results as given in the supplement of paper PMC13380429.

The molecules below were run on Vero E6 infected with SARS-CoV-2 (assay: morphology score (similarity to uninfected cells); higher = more like uninfected cells). Details: 24 h.

| Structure (SMILES) | morphology score |
| --- | --- |
| Cc1oc2ccccc2c1CNC(=O)NCc1cccs1 (10 µM) | 0.0505 |
| N#CN1CCCC1 [pyrrolidine-1-carbonitrile] (10 µM) | 0.254 |
| CC(C)C(=O)Nc1ncc(-c2cc(C(F)F)nn2-c2c(Cl)cccc2Cl)s1 (10 µM) | -0.133 |
| Nc1ccc(S(=O)(=O)Nc2cnc3ccccc3n2)cc1 [sulfaquinoxaline] (10 µM) | 0.114 |
| NC[C@H]1O[C@H](O[C@H]2[C@H](O)[C@@H](O[C@H]3O[C@H](CO)[C@@H](O)[C@H](N)[C@H]3O)[C@H](N)C[C@@H]2N)[C@H](N)C[C@@H]1O [tobramycin] (10 µM) | 0.095 |
| Cc1ncc(NC(=O)c2ccc(CN3CCN(C)CC3)c(C(F)(F)F)c2)cc1Nc1nccc(-c2cccnc2)n1 [flumatinib] (10 µM) | 0.306 |

These molecules were tested on Vero E6 infected with SARS-CoV-2 (assay: SARS-CoV-2 infection rate relative to infected DMSO; higher = more infection, active = 60 or less). Details: 24 h.

| Structure (SMILES) | SARS-CoV-2 infection rate |
| --- | --- |
| CC[N+](C)(CC)CCC[n+]1c(-c2ccccc2)c2cc(N)ccc2c2ccc(N)cc21 [propidium-iodide] (10 µM) | 93.5% (inactive) |
| CC[C@]12C=CCN3CC[C@@]4(c5cc([C@@]6(C(=O)OC)C[C@@H]7C[C@@H](C(C)(F)F)CN(Cc8c6[nH]c6ccccc86)C7)c(OC)cc5N(C)[C@H]4[C@@](O)(C(=O)OC)[C@@H]1OC(C)=O)[C@@H]32 [Vinflunine Ditartrate] (10 µM) | 105% (inactive) |
| CCOC(=O)c1cncn1[C@H](C)c1ccccc1 [etomidate] (10 µM) | 110% (inactive) |
| CC(/C=C/C(=O)NO)=C\[C@@H](C)C(=O)c1ccc(N(C)C)cc1 [trichostatin-a] (0.833333 µM) | 108% (inactive) |
| NNc1nncc2ccccc12 [hydralazine] (10 µM) | 104% (inactive) |
| NCCCC[C@H](N[C@@H](CCc1ccccc1)C(=O)O)C(=O)N1CCC[C@H]1C(=O)O [lisinopril] (10 µM) | 100% (inactive) |
| NS(=O)(=O)c1cc2c(cc1Cl)NC(C1CC3C=CC1C3)NS2(=O)=O (stereo unspecified) [cyclothiazide] (10 µM) | 106% (inactive) |
| O=C(Nc1c(-c2cccs2)nc2ccccn12)c1ccc(Cl)cc1 (10 µM) | 84% (inactive) |
| CCOC(=O)[C@H](CCc1ccccc1)N[C@@H](C)C(=O)N1Cc2cc(OC)c(OC)cc2C[C@H]1C(=O)O [moexipril] (10 µM) | 90% (inactive) |
| COC(=O)C[C@](O)(CCC(C)(C)O)C(=O)O[C@@H]1C(OC)=C[C@]23CCCN2CCc2cc4c(cc2[C@H]13)OCO4 [harringtonine] (10 µM) | 49% (active) |
| CC/C(=C(/CC)c1ccc(O)cc1)c1ccc(O)cc1 [diethylstilbestrol] (10 µM) | 102% (inactive) |
| CCOc1cc(C=O)ccc1O [ethyl-vanillin] (10 µM) | 100% (inactive) |
| Cc1cc(C)c2c(N)c(C(=O)NCc3ccc(Cl)cc3)sc2n1 (10 µM) | 99% (inactive) |
| O=C(O[C@H]1CN2CCC1CC2)N(Cc1cc(F)c(F)c(F)c1)c1cccc(F)c1 [tarafenacin] (10 µM) | 74% (inactive) |
| O=[N+]([O-])c1cccc2c(Br)n[nH]c12 [3-bromo-7-nitroindazole] (10 µM) | 110% (inactive) |
| c1cc2c(cc1C1CCCCC1)c1c3n2CCNC3CCC1 (stereo unspecified) [tetrindole] (0.833333 µM) | 108% (inactive) |
| CCCCCCN(CCCCCC)C(=O)Cc1c(-c2ccc(F)cc2)[nH]c2ccccc12 (10 µM) | 106% (inactive) |
| C[C@@H](NC(=O)[C@@H](N)Cc1ccc(O)cc1)C(=O)NCC(=O)N(C)[C@@H](Cc1ccccc1)C(=O)N[C@H](CO)CC[S+](C)[O-] (stereo partly specified) (10 µM) | 112% (inactive) |
| O=C(Cn1c(=O)sc2ccc(Cl)cc21)N1CCN(CCO)CC1 [tiaramide] (10 µM) | 104% (inactive) |
| CCN(CC)CCNC(=O)c1cc(Br)c(N)cc1OC [bromopride] (10 µM) | 116% (inactive) |

| Structure (SMILES) | SARS-CoV-2 infection rate |
| --- | --- |
| CCOC(=O)CCNc1cc(N2CCc3ccccc3CC2)nc(-c2ccccn2)n1 (0.833333 µM) | 116% (inactive) |
| CCOc1ccn(-c2ccc(F)cc2)c(=O)c1C(=O)Nc1ccc(Oc2ccnc(N)c2Cl)c(F)c1 (10 µM) | 107% (inactive) |
| c1ccc(N2CCN(Cc3nc4ccccc4[nH]3)CC2)nc1 (10 µM) | 104% (inactive) |
| Oc1c(Cl)cc(Cl)c2cccnc12 [chloroxine] (10 µM) | 98.5% (inactive) |
| C#CCN[C@@H]1CCc2ccccc21 [rasagiline] (10 µM) | 115% (inactive) |
| C[C@H]1NCc2cc(-c3ccc4c(=O)c(C(=O)O)cn(C5CC5)c4c3OC(F)F)ccc21 [garenoxacin] (10 µM) | 102% (inactive) |
| COc1nccc(-c2c(-c3ccc(F)cc3)ncn2C2CCNCC2)n1 (10 µM) | 98.5% (inactive) |
| CC(C)Oc1ccc(-c2nc(-c3cccc4c3CC[C@@H]4NCCO)no2)cc1C#N [ozanimod] (0.833333 µM) | 101% (inactive) |
| C=C(C)[C@H]1CN[C@H](C(=O)O)[C@H]1CC(=O)O [kainic-acid] (10 µM) | 79% (inactive) |
| Clc1ccccc1CNC[C@H]1CC[C@H](CNCc2ccccc2Cl)CC1 (10 µM) | 49% (active) |
| Nc1ccc(C(=O)O)cc1 [potassium-p-aminobenzoate] (10 µM) | 108% (inactive) |
| CCOC(=O)Nc1cc2c(c(N)n1)N=C(c1ccccc1)[C@H](C)N2 [mivobulin] (10 µM) | 112% (inactive) |
| c1ccc2c(c1)CCCc1cc(NCCN3CCOCC3)nnc1-2 (10 µM) | 116% (inactive) |
| Cc1ccc(-c2nn(C(C)(C)CNC(=O)c3ncccc3C)c3ncnc(N)c23)cc1 [WEHI-345-analog] (0.833333 µM) | 122% (inactive) |
| Cc1oc2ccccc2c1CNC(=O)NCc1cccs1 (10 µM) | 100% (inactive) |
| N#CN1CCCC1 [pyrrolidine-1-carbonitrile] (10 µM) | 92% (inactive) |
| CC(C)C(=O)Nc1ncc(-c2cc(C(F)F)nn2-c2c(Cl)cccc2Cl)s1 (10 µM) | 108% (inactive) |
| Nc1ccc(S(=O)(=O)Nc2cnc3ccccc3n2)cc1 [sulfaquinoxaline] (10 µM) | 104% (inactive) |
| NC[C@H]1O[C@H](O[C@H]2[C@H](O)[C@@H](O[C@H]3O[C@H](CO)[C@@H](O)[C@H](N)[C@H]3O)[C@H](N)C[C@@H]2N)[C@H](N)C[C@@H]1O [tobramycin] (10 µM) | 113% (inactive) |
| Cc1ncc(NC(=O)c2ccc(CN3CCN(C)CC3)c(C(F)(F)F)c2)cc1Nc1nccc(-c2cccnc2)n1 [flumatinib] (10 µM) | 25.5% (active) |
